From PubChem BioAssay AID651658 (Broad Institute, 2012)
In all, about 340,000 compounds went through this assay and about 5,100 (1.5%) were called active.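 The calls were made as follows: active = mean Tm shift, scaled 0 neutral to 100 positive control, at about 1.3% or above, every replicate too (limit read from the data); inconclusive = no clear call, values can overlap the other calls; inactive = the rest.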 The list comes from a sample in which actives are over-represented; it also holds similar structures and randomly drawn compounds.

Target: Fibroblast growth factor 22 (Homo sapiens) (UniProt Q9HCT0)
Sequence (Q9HCT0 whole entry, looked up): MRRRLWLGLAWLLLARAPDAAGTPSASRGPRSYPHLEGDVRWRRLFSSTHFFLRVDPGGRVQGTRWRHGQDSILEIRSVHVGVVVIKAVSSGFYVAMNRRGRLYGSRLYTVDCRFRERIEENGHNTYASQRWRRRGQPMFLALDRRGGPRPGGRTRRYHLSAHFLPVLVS
Assay: FGF22 ligand-induced thermal stabilization – biophysical, thermal shift, single point, FGF22 synaptogenesis inhibitor project, primary screen (AID 651658)
Conditions: recombinant FGF22 thermal shift, SYPRO orange fluorescence; at 9.99 µM; stronger effect = higher value; percent of sucrose octasulfate shift, DMSO zero

| Structure (SMILES) | activity (Tm shift, normalised) |
| --- | --- |
| CC1CCCN(CC(O)COCc2ccccc2)C1 (stereo unspecified) | 43.5% (active) |
| Cc1cccc(C)c1OCC(=O)NC(Cc1c[nH]c2ccccc12)C(=O)O (stereo unspecified) | -0.152% (inactive) |
| O=S(=O)(N[C@@H]1CC[C@H](CCn2cc(C3(O)CCCC3)nn2)O[C@@H]1CO)c1ccc(Cl)cc1 | -0.216% (inactive) |
| COc1ccc(/C=C(/NC(=O)c2ccccc2)C(=O)Nc2cccc(C(=O)O)c2)cc1 | -0.131% (inactive) |
| Cc1ccc(S(=O)(=O)N(C)C[C@@H]2Oc3c(NC(=O)NC(C)C)cccc3C(=O)N([C@H](C)CO)C[C@H]2C)cc1 | 0.01% (inactive) |
| COc1ccc(NC(=O)N(C)C[C@H]2Oc3cc(-c4ccncc4)ccc3S(=O)(=O)N([C@@H](C)CO)C[C@H]2C)cc1 | -0.124% (inactive) |
| COc1ccc(CN(C)C[C@@H]2OCCCC[C@@H](C)Oc3ccc(NS(=O)(=O)c4ccc(F)cc4)cc3C(=O)N([C@@H](C)CO)C[C@H]2C)cc1 | -0.218% (inactive) |
| CO[C@@H]1CN(C)C(=O)c2cc(NC(=O)C3CC3)ccc2OC[C@@H](C)N(Cc2nccs2)C[C@@H]1C | 0.295% (inactive) |
| C/C=C/c1cnc2c(c1)C(=O)N([C@H](C)CO)C[C@H](C)[C@@H](CN(C)CC1CCOCC1)O2 | -0.049% (inactive) |
| CC1=CC2=NC(=O)/C(=C/c3coc4ccccc4c3=O)C(=N)N2O1 | 0.039% (inactive) |
| Cc1ccc(S(=O)(=O)Oc2ccc(/C=N/NC(=O)c3ccncc3)cc2)cc1 | 0.38% (inactive) |
| O=C(C[C@H]1CC[C@H](NC(=O)c2ccc(F)cc2)[C@@H](CO)O1)NCCc1ccncc1 | -0.269% (inactive) |
| O=C(Nc1ccc(F)cc1)N1CCCCN2[C@H](CO)[C@H](c3ccc(-c4ccncc4)cc3)[C@@H]2C1 | -0.055% (inactive) |
| Cc1ccc(C(C[N+](=O)[O-])c2c(C)cc3ccccn23)cc1 (stereo unspecified) | 43.8% (active) |
| C/C(CC(=O)Nc1cccc(F)c1)=N\NC(=O)C(=O)NC1CCCCC1 | 43.7% (active) |
| CCOC(=O)C1=C(CC)OC(N)=C(C#N)C1c1ccc(F)cc1F (stereo unspecified) | 43.8% (active) |
| COc1ccccc1C(=O)NNC(=O)c1ccc(NC(=O)c2ccccc2)cc1 | 1.4% (active) |
| O=[N+]([O-])c1ccc(F)cc1Oc1nc(-c2cccnc2)nc2ccccc12 | 43.2% (active) |
| COc1ccc(CNC(=O)CCN2C(=O)c3ccccc3C2=O)cc1 | -0.249% (inactive) |
| CCCC1(C(=O)OC)NC(c2ccco2)C2C(=O)N(C)C(=O)C21 (stereo unspecified) | 43.8% (active) |
| O=C(CN(CC1CCCO1)C(=O)CNS(=O)(=O)c1ccc(F)cc1)NCc1ccco1 (stereo unspecified) | 43.2% (active) |

| Structure (SMILES) | activity (Tm shift, normalised) |
| --- | --- |
| N#Cc1cnn2cc(CCN3CCOCC3)c(-c3ccc(F)cc3)nc12 | 43.1% (active) |
| COc1ccc(NC(=O)N(C)C[C@@H]2OCCCC[C@@H](C)Oc3ccc(NC(=O)C4CCCCC4)cc3C(=O)N([C@@H](C)CO)C[C@@H]2C)cc1 | -0.291% (inactive) |
| O=C(CC(=O)N/N=C\c1ccc(F)cc1)NCCc1ccccc1 | 0.292% (inactive) |
| O=C(c1cccnc1)N1CC2(C1)[C@@H](c1ccccc1)[C@H](CO)N2C(=O)C1CCC1 | -0.239% (inactive) |
| COc1ccccc1/C=N/N1CCN(Cc2ccccc2Cl)CC1 | -0.025% (inactive) |
| COc1ccc(CNC(=O)C2CCCC2)cc1 | -0.099% (inactive) |
| C[C@H]1CN([C@@H](C)CO)S(=O)(=O)c2ccc(C3=CCCC3)cc2O[C@H]1CN(C)C(=O)Nc1ccc2c(c1)OCO2 | 1.26% (active) |
| COc1ccccc1-c1ccc2c(c1)O[C@@H](CN(C)C(=O)Nc1ccccc1)[C@H](C)CN([C@@H](C)CO)S2(=O)=O | 0.048% (inactive) |
| C[C@H](CO)N1C[C@H](C)[C@H](CN(C)C(=O)NC2CCCCC2)Oc2c(NC(=O)c3nc4ccccc4s3)cccc2C1=O | -0.035% (inactive) |
| COc1ccc2c3c(n(C)c2c1)[C@@H](CO)N(C(=O)c1cnccn1)CC31CCN(C(C)=O)CC1 | -0.238% (inactive) |
| Cc1cccc(CN2CCN(C3CN(Cc4cn(Cc5cc(C)cc(C)c5)nn4)S(=O)(=O)C3)CC2)c1 (stereo unspecified) | -0.326% (inactive) |
| COc1ccc(CCN2C(=O)[C@@]3(Cc4ccccc42)c2ccccc2C(=O)N(Cc2ccccc2C(F)(F)F)[C@H]3c2ccc(CO)cc2)cc1 | -0.145% (inactive) |
| OC(COc1ccccc1)CN1CCN(c2cccc(Cl)c2)CC1 (stereo unspecified) | 0.055% (inactive) |
| O=[N+]([O-])c1ccc(N2CCN(CC(O)COc3ccccc3)CC2)cc1 (stereo unspecified) | 43.9% (active) |
| CO[C@@H]1CN(C)C(=O)c2cc(NS(=O)(=O)c3cccc(F)c3)ccc2OC[C@@H](C)NC[C@@H]1C | -0.14% (inactive) |
| CCCC#Cc1cnc2c(c1)C(=O)N([C@H](C)CO)C[C@H](C)[C@H](CN(C)C(=O)c1cnccn1)O2 | -0.197% (inactive) |
| C[C@@H]1CCCCO[C@H](CN(C)Cc2ccccc2)[C@@H](C)CN([C@H](C)CO)C(=O)c2cc(NC(=O)Cc3ccccc3)ccc2O1 | 0.467% (inactive) |
| CC(=O)N1[C@@H](CO)[C@H](c2ccccc2)[C@@H]1CN(C)C(=O)CN1CCOCC1 | 0.01% (inactive) |
| CN1C(=O)CC(c2ccccc2)C1=O (stereo unspecified) | 0.006% (inactive) |
| COCCN(C(=O)C(C)C)c1nnc(-c2ccc(C(C)(C)C)cc2)s1 | 1.53% (active) |
| COc1ccc2c(C)cc(SCC(=O)NCC3CCCO3)nc2c1 (stereo unspecified) | 0.011% (inactive) |

| Structure (SMILES) | activity (Tm shift, normalised) |
| --- | --- |
| O=C1CC(c2ccccc2)C(=O)N2C(=O)CC(c3ccccc3)C(=O)N12 (stereo unspecified) | -0.169% (inactive) |
| CCCNC(=O)N1CCC2(CC1)CN(C(=O)CN1CCOCC1)[C@H](CO)c1[nH]c3cc(OC)ccc3c12 | -0.015% (inactive) |
| N#C[C@@H]1[C@@H](c2ccccc2)[C@@H](CO)N1C(=O)Cc1ccccc1 | -0.224% (inactive) |
| O=C(COC(=O)/C=C/c1ccc(Cl)cc1)NC1CCS(=O)(=O)C1 (stereo unspecified) | 0.02% (inactive) |
| O=C(Nc1ccccc1C(=O)Nc1ccncc1)c1ccc([N+](=O)[O-])cc1 | -0.016% (inactive) |
| O=C(O)c1ccc(/C=N/NC(=S)NCc2ccccc2)cc1 | 0.16% (inactive) |
| COCC(=O)N(C)C[C@H]1Oc2cc(C#C[C@@H](C)O)ccc2S(=O)(=O)N([C@@H](C)CO)C[C@@H]1C | 0.023% (inactive) |
| Cc1ccc(S(=O)(=O)Nc2ccc(F)c(S(=O)(=O)N3CCOCC3)c2)cc1 | 43.3% (active) |
| COc1ccc(S(=O)(=O)Nc2ccc3c(c2)C(=O)N([C@@H](C)CO)C[C@H](C)[C@@H](CN(C)C(=O)Nc2ccc4c(c2)OCO4)OCCCC[C@@H](C)O3)cc1 | 0.801% (inactive) |
| CS(=O)(=O)N1[C@H](C#N)[C@H](c2ccccc2-c2ccc(F)cc2)[C@@H]1CO | 0.124% (inactive) |
| O=C(c1cnccn1)N1CC(=O)N2[C@H](C1)[C@H](c1ccc(/C=C/c3ccccc3)cc1)[C@@H]2CO | -0.069% (inactive) |
| CCc1nnc(NS(=O)(=O)c2ccc(NC(=S)NC(=O)/C=C/c3cccs3)cc2)s1 | 43.7% (active) |
| COc1ccc2c3c([nH]c2c1)[C@@H](CO)N(C(=O)Nc1ccc(F)cc1)CC31CN(S(C)(=O)=O)C1 | -0.554% (inactive) |
| Cc1cccc(S(=O)(=O)N2C[C@@H](O)COC[C@H]3O[C@H](CC(=O)Nc4ccc(-c5ccccc5)cc4)CC[C@@H]32)c1 | 1.98% (active) |
| CCCNC(=O)N(C)C[C@@H]1Oc2ncc(-c3cccc(C#N)c3)cc2C(=O)N([C@@H](C)CO)C[C@H]1C | 0.077% (inactive) |
| C(=N\Nc1ccc2ccccc2n1)/c1ccc2c(c1)OCO2 | 41.5% (inactive) |
| CC(C)c1cn([C@H]2C[C@@H]3O[C@H](CO)CC[C@@H]3O[C@@H]2CCc2ccc(C#CC3CCCCC3)cc2)nn1 | 0.095% (inactive) |
| CCCCCOc1ccc(/C=C/C(=O)NCCc2nc3ccccc3[nH]2)cc1OC | 0.206% (inactive) |
| C[C@@H]1CN([C@H](C)CO)C(=O)c2c(c3ccccc3n2C)-c2ccccc2CO[C@H]1CN(C)Cc1ccc(F)cc1 | 0.453% (inactive) |
| Cc1ccnc(NC(=O)CCNS(=O)(=O)c2ccc(C)c(C)c2)c1 | -0.078% (inactive) |
| C/C=C/c1ccc([C@H]2[C@@H](CO)N3CCCCN(C(=O)c4ccc(F)cc4)C[C@@H]23)cc1 | -0.174% (inactive) |

| Structure (SMILES) | activity (Tm shift, normalised) |
| --- | --- |
| Cc1cc(C(=O)COC(=O)C2CC2)c(C)n1-c1ccc(F)cc1 | 0.711% (inactive) |
| COc1ccc2c3c([nH]c2c1)[C@H](CO)N(C(C)=O)CC31CN(S(=O)(=O)c2cccs2)C1 | -10.2% (inactive) |
| CNC(=O)C[C@H]1CC[C@H]2[C@H](COc3ccc(NC(=O)c4cc(C)on4)cc3C(=O)N2C)O1 | -0.057% (inactive) |
| Cc1nc(SCc2ccc(F)cc2)c([N+](=O)[O-])[nH]1 | -0.03% (inactive) |
| C[C@@H](O)C#Cc1ccc([C@H]2[C@@H](CO)N3CCCCN(S(=O)(=O)c4ccccc4)C[C@@H]23)cc1 | -0.117% (inactive) |
| O=C(c1cccc([N+](=O)[O-])c1)N1CCN(Cc2ccccc2)CC1 | 0.006% (inactive) |
| COc1ccc(S(=O)(=O)Nc2ccc3c(c2)CC(=O)N([C@H](C)CO)C[C@H](C)[C@@H](CN(C)C(=O)NC(C)C)O3)cc1 | -0.229% (inactive) |
| CCOc1ccc(/C=C(/NC(=O)c2ccccc2)C(=O)NCCC(=O)O)cc1 | 43.7% (active) |
| C=CCn1cc(-c2cccc(C(F)(F)F)c2)cc(C#N)c1=O | 42.9% (active) |
| C[C@@H](NC(=O)C[C@H]1CC[C@@H](NC(=O)Cc2ccccn2)[C@@H](CO)O1)c1ccccc1 | -0.123% (inactive) |
| C[C@H]1CN([C@@H](C)CO)C(=O)c2cc(-c3ccncc3)cnc2O[C@H]1CN(C)C(=O)c1cccc(F)c1 | -0.103% (inactive) |
| O=C(CN1C(=O)S/C(=C\c2ccccc2F)C1=O)NCCCn1ccnc1 | -0.15% (inactive) |
| C[C@@H]1CCCCO[C@H](CN(C)C(=O)Nc2ccc(C(F)(F)F)cc2)[C@@H](C)CN([C@@H](C)CO)C(=O)c2cc(NC(=O)Nc3cccc4ccccc34)ccc2O1 | -0.177% (inactive) |
| CO[C@@H]1CN(C)C(=O)c2cc(NC(=O)Nc3cccc(F)c3)ccc2OC[C@H](C)N(C)C[C@@H]1C | -0.31% (inactive) |
| CC(=O)OC(COc1ccc(F)cc1)Cn1cnc2ccccc21 (stereo unspecified) | 43% (active) |
| COc1cc(OC)cc(-c2nnc(N(C)C(=O)c3ccncc3)s2)c1 | -0.259% (inactive) |
| O=C(Nc1ccc(F)cc1)C(=O)c1cn(CC(=O)N2CCOCC2)c2ccccc12 | -0.305% (inactive) |
| Cc1ccc(S(=O)(=O)NCCC(=O)Nc2cccc(S(N)(=O)=O)c2)cc1C | -0.18% (inactive) |
